Results reported in PubChem BioAssay AID504834 (National Center for Advancing Translational Sciences (NCATS), 2011).
In all, about 320,000 compounds went through this assay and about 22,000 (6.9%) were called active. Where a call stands in place of a potency, no number is given. Inconclusive results (about 27%) are left out. Calls come from the whole dose curve; as a rule, active = well fitted inhibition curve with a large enough effect; inconclusive = small, poorly fitted or top-dose-only effect, or another doubt; inactive = no such curve, though single readings can be large or run the other way. The full list was thinned out, with actives kept by preference.

test: Primary qHTS for delayed death inhibitors of the malarial parasite plastid, 96 hour incubation; settings: P. falciparum luciferase reporter growth; series mostly up to 28.7 µM
Method in brief: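 Readout is luminescence from an integrated firefly luciferase in P. falciparum. Red cells, 2% hematocrit and 0.05% parasitemia final, were cultured with compound through two parasite generations (96 hours) at 37 C, 5% CO2.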
Potency is the fitted concentration of half-maximal effect.

Row | Compound | Potency
1 | O=C(CS(=O)(=O)c1cn(Cc2ccc(Cl)cc2)c2ccccc12)N1CCOCC1 | 8.28 µM (active)
2 | Cc1ccc(S(=O)(=O)/N=C(\N)c2ccc(F)cc2)cc1 | inactive
3 | O=C(COC(=O)/C=C/c1cccs1)NC1CCCCC1 | inactive
4 | Cc1ccc(S(=O)(=O)N2CC(C)N(S(C)(=O)=O)C2)cc1 (stereo unspecified) | inactive
5 | CC1CCc2[nH]c3ccc(C(=O)N(C)CC(=O)Nc4cccc(F)c4)cc3c2C1 (stereo unspecified) | inactive
6 | Cc1ccc(S(=O)(=O)n2nc(OC(=O)C(C)(C)C)cc2N)cc1 | inactive
7 | N#Cc1nc(-c2cccc3ccccc23)oc1N | inactive
8 | CCOC(=O)C1(Cc2cccc(OC)c2)CCN(C(C)CC(C)(C)O)CC1 (stereo unspecified) | inactive
9 | COc1ccc(C(=O)CCC(=O)Nc2cccnc2)c(OC)c1 | inactive
10 | CC(C)N(Cc1ccccc1)C(=O)COC(=O)c1ccccc1SCC(=O)N1CCCC1 | inactive
11 | COc1ccc(Cl)cc1NC(=O)CCN1CCOCC1 | inactive
12 | CC1CCCC(C)N1C(=O)CSc1nnnn1C1CCCC1 (stereo unspecified) | inactive
13 | O=C1CN(C(=O)COC(=O)c2cnc(Cl)c(Cl)c2)c2ccccc2N1 | inactive
14 | CCOc1ccc(CNC(=O)C2CCCN(c3nnc(C)c4c(C)n(-c5ccccc5)nc34)C2)cc1 (stereo unspecified) | inactive
15 | CC(NC(=O)CCCC1CCCCC1)c1ccc(S(N)(=O)=O)cc1 (stereo unspecified) | inactive
16 | O=C(O)/C=C/c1ccc(OCCCF)cc1 | inactive
17 | O=C(O)c1ccccc1OCc1ccccc1Cl | inactive
18 | COc1ccc(C(C)(C)C)cc1NC(=O)CCN1C(=O)C2CCCCC2C1=O (stereo unspecified) | inactive
19 | O=C1[C@@H]2C(c3cccnc3)=NO[C@@H]2C(=O)N1c1ccc(Cl)cc1Cl | inactive
20 | Cc1ccc(-c2nnc(Nc3ccc(C(=O)N(C)C)cc3)c3ccccc23)cc1S(N)(=O)=O | inactive
21 | CCN(CC)C(=O)Oc1ccc(Br)cc1C(=O)Nc1ccc(F)c(Cl)c1 | 11.7 µM (active)
22 | CCOc1cc(C)c(S(=O)(=O)NCc2ccccn2)cc1C | inactive

Row | Compound | Potency
23 | O=C(NNS(=O)(=O)c1ccc(Cl)cc1)C1CCN(Cc2ccccc2)CC1 | inactive
24 | CC(C)(C)C(=O)CN1C2=NCCN2c2ccccc21 | inactive
25 | O=C(COc1ccccc1Cl)Nc1ccccc1C(=O)NC1CC1 | inactive
26 | CC1CCN(c2ccc([N+](=O)[O-])c(SCCO)c2)CC1 | inactive
27 | COc1cccc(NC(=O)c2ccccc2N(Cc2ccccc2)S(C)(=O)=O)c1 | inactive
28 | CCOC(=O)C1(Cc2ccccc2C)CCCN(S(C)(=O)=O)C1 (stereo unspecified) | inactive
29 | COc1ccc([C@H]2CC(=O)C=C(/C=C/c3ccccc3)C2)cc1 | inactive
30 | COc1ccc(C2NC(=O)C(=O)/C2=C(\O)c2ccc(Cl)cc2)cc1OC (stereo unspecified) | inactive
31 | COc1cccc(NC(=O)CSc2nnc(-c3cccnc3)o2)c1 | inactive
32 | CN(Cc1c(F)cccc1Cl)S(=O)(=O)c1cccs1 | inactive
33 | Cc1cccc(NC(=O)NC2(C)CCS(=O)(=O)C2)c1 (stereo unspecified) | inactive
34 | Cc1ccc(-c2csc(NC(=O)C3=COCCO3)n2)cc1C | 6.57 µM (active)
35 | O=C(CSc1nnnn1C1CCCC1)N1CCCCC1 | 0.586 µM (active)
36 | O=C(Cc1ccc(Br)cc1)NCCN1CCOCC1 | inactive
37 | NC(=O)c1ccsc1NC(=O)COC(=O)COc1ccc(C=O)cc1 | inactive
38 | Cc1cccc(NC(=O)Cn2cc(C(=O)c3ccco3)c3ccccc32)c1 | inactive
39 | COc1ccc(CN2CCC(n3nccc3NC(=O)CCCc3ccccc3)CC2)cc1C | inactive
40 | COc1ccccc1C(=O)N(Cc1ccc(C)o1)C1CCS(=O)(=O)C1 (stereo unspecified) | inactive
41 | Nc1c(N(CCCO)C(=O)C2CCCC2)c(=O)[nH]c(=O)n1Cc1ccccc1 | inactive
42 | CCCc1cc(=O)oc2c(C)c(O)c(CN3CCCCC3)cc12 | 2.08 µM (active)
43 | CC1(C)O[C@H]2CC(=O)OCC23[C@H]2CC[C@@]4(C)[C@H](c5ccoc5)OC(=O)[C@H]5O[C@]54[C@]2(C)C(=O)C[C@@H]13 (stereo partly specified) | inactive
44 | O=C(c1cc2ccccc2s1)N1CCN(c2ccccn2)CC1 | inactive

Row | Compound | Potency
45 | Cc1c(Cc2ccccc2)c(=O)oc2cc(OCC(N)=O)ccc12 | inactive
46 | Cc1ccc(-c2nnc(C)c(N3CC(C)OC(C)C3)n2)cc1 (stereo unspecified) | inactive
47 | CCOC(=O)c1cccc(NC(=O)CCc2nnc3ccc(N4CCOCC4)nn23)c1 | inactive
48 | COc1cccc(NC(=O)CCNS(=O)(=O)c2ccc3c(c2)oc(=O)n3C)c1 | 7.38 µM (active)
49 | Clc1cc(NC2CCCCC2)ncn1 | inactive
50 | O=C(OCc1nnc(-c2ccccc2)o1)c1cc(=O)[nH]c2ccccc12 | inactive
51 | Cc1noc(C)c1CCC(=O)O | inactive
52 | CCOc1cc(C(=O)N2CCc3cc(OC)c(OC)cc3C2)ccc1OC(F)F | 5.86 µM (active)
53 | Cc1cc(C)n2nc(C(=O)OCC(=O)N(CCC#N)c3ccc(F)cc3)nc2n1 | inactive
54 | CCn1c(SCc2ccccc2)nc2cc(OC)c(OC)cc2c1=O | 2.94 µM (active)
55 | CCn1nc(C(=O)Nc2ccc(N3CCOCC3)cc2)c2ccccc2c1=O | inactive
56 | CC(=O)Nc1ccc(C(=O)CSc2nc3ccc(C)cc3[nH]2)cc1 | inactive
57 | Cn1c(=O)oc2cc(S(=O)(=O)NCCC(=O)NCc3ccccc3Cl)ccc21 | 10.4 µM (active)
58 | COc1ccc(-c2cc(C(=O)N(C)CC(=O)Nc3ccccc3Cl)c3ccccc3n2)cc1OC | 9.28 µM (active)
59 | Cc1sc2ncn(CC(=O)NCCCC(=O)NCc3ccc(F)cc3)c(=O)c2c1C | inactive
60 | CC(=O)Nc1ccc(S(=O)(=O)NCC2CCC(C(=O)NCCc3ccccc3)CC2)cc1 (stereo unspecified) | inactive
61 | CCOC(=O)CSc1nc2ccc(C)cc2[nH]1 | 13.1 µM (active)
62 | CC(C)(C)c1cc(C(=O)N/N=C/c2ccc([N+](=O)[O-])s2)n[nH]1 | 1.65 µM (active)
63 | O=C(/C=C/c1cccc([N+](=O)[O-])c1)N1CCN(Cc2ccccc2)CC1 | inactive
64 | CCOc1ccc2nc(N3CCCN(C(=O)Nc4ccccc4C)CC3)c(C#N)cc2c1 | 13.1 µM (active)
65 | CCOc1cc(C2/C(=C(/O)c3ccc(S(=O)(=O)N4CCCCC4)cc3)C(=O)C(=O)N2CCOC)ccc1O (stereo unspecified) | inactive
66 | CCCCn1nc(C(=O)Nc2cccc(C(=O)NC3CC3)c2)c2ccccc2c1=O | 11.7 µM (active)

Row | Compound | Potency
67 | COc1ccc2[nH]c(C(=O)N3CCN(C)CC3)c(C)c2c1 | inactive
68 | COc1cccc(N2C(=O)CC(N3CCc4ccccc4C3)C2=O)c1 (stereo unspecified) | inactive
69 | O=C(O)CCC(=O)Nc1ccc(OCC2CCCO2)cc1 (stereo unspecified) | inactive
70 | CC1CCN(S(=O)(=O)c2ccc3c(c2)n(C)c(=O)n3C)CC1 | inactive
71 | C=C(C)COc1ccc(-c2n[nH]c(C)c2-c2ccccc2OC)c(O)c1 | 11.7 µM (active)
72 | Cc1nn(C)c(C)c1C(C)NC(=O)c1ccc(OC2CCN(Cc3ccccn3)CC2)cc1 (stereo unspecified) | inactive
73 | CCc1ccc(OCC(O)CN2CCN(CCO)CC2)cc1 (stereo unspecified) | inactive
74 | CCCc1cc(=O)[nH]c(SCC(=O)N2C(C)CCCC2C)n1 (stereo unspecified) | inactive
75 | CC1(C)CC(=O)c2ccc(O)cc2O1 | inactive
76 | COc1ccc(CN2C3CCCC2CC(NC(=O)c2cccc(F)c2)C3)cc1 (stereo unspecified) | inactive
77 | CCCN(CC(=O)Nc1ccc(C(N)=O)cc1)CC(=O)Nc1ccccc1C | inactive
78 | COc1cc(OC)c(N2CC(C(=O)Nc3cc(Cl)ccc3N3CCOCC3)CC2=O)cc1Cl (stereo unspecified) | 11.7 µM (active)
79 | O=C(CNC(=O)c1ccc(Br)o1)NCC1CCCO1 (stereo unspecified) | inactive
80 | CC(=O)Nc1ccc(NC(=O)CSc2nnnn2C2CCCCC2)cc1 | inactive
81 | CCn1c(SCC(=O)Nc2ccccc2F)nc2c(c1=O)SC(C)C2 (stereo unspecified) | 11.7 µM (active)
82 | COc1cc2ccccc2cc1C(=O)Nc1nc(C)c(C(C)=O)s1 | inactive
83 | COC(=O)C1=C(N)Oc2cc(C)oc(=O)c2C1c1cccnc1 (stereo unspecified) | inactive
84 | Cc1cc(Cl)ccc1OCCCC(=O)Nc1cccc(-n2cnnn2)c1 | inactive
85 | CCCCCCC(O)(CCN1CCCCC1)c1ccccc1 (stereo unspecified) | inactive
86 | CCOc1cc(/C=C2\C(=N)N3N=C(C)SC3=NC2=O)ccc1OCCOc1ccccc1 | inactive
87 | COCCn1c(SCC(=O)Nc2cc(Cl)ccc2OC)nc2c(c1=O)SC(C)C2 (stereo unspecified) | 3.7 µM (active)
88 | Oc1ccccc1CNc1ncc(Br)cc1Br | 13.1 µM (active)

Row | Compound | Potency
89 | O=C(Nc1cccc(F)c1)NC1CCCc2ccccc21 (stereo unspecified) | inactive
90 | COc1cc(C(=O)N(Cc2ccc(N(C)C)cc2)C2CCS(=O)(=O)C2)cc(OC)c1OC (stereo unspecified) | inactive
91 | c1ccc(-c2nnc(N3CCOCC3)c3ccccc23)cc1 | inactive
92 | CN(C)S(=O)(=O)c1cccc(-c2nn(-c3ccccc3)cc2/C=C2\SC(=S)N(CC(=O)O)C2=O)c1 | inactive
93 | CN1CCN(Cc2nc3cc(NC(=O)COc4ccc([N+](=O)[O-])cc4)ccc3n2C)CC1 | inactive
94 | COc1ccc(NC(=O)C2COc3ccccc3O2)cc1 (stereo unspecified) | 1.17 µM (active)
95 | COc1cc(C)c(C)cc1S(=O)(=O)N1CCCc2ccccc21 | inactive
96 | CC(NCCc1ccc(S(N)(=O)=O)cc1)C(=O)NCc1ccccc1 (stereo unspecified) | inactive
97 | COc1ccc(CN(C)C(=O)Cc2c[nH]c3ccccc23)c(OC)c1OC | inactive
98 | CCc1ccc(NC(=O)NC(C)c2ccc3c(c2)OCO3)cc1 (stereo unspecified) | inactive
99 | CC(NC(=O)c1ccco1)c1ccc2c(c1)OCO2 (stereo unspecified) | inactive
100 | COc1ccc2cc1Oc1ccc(cc1)C[C@H]1c3cc(c(OC)cc3CCN1C)Oc1c(O)c(OC)cc3c1[C@H](C2)N(C)CC3 | 1.85 µM (active)
101 | Nc1cc(OC(=O)c2ccccc2Br)nn1S(=O)(=O)c1ccccc1 | inactive
102 | CSc1ncc(C(=O)NCCCc2ccccc2)c(C)n1 | inactive
103 | O=C(NCC(c1cccs1)N1CCOCC1)c1cc(Cl)ccc1[N+](=O)[O-] (stereo unspecified) | inactive
104 | COCCN1C(=O)C(=O)/C(=C(/O)c2ccc(S(=O)(=O)N3CCCCC3)cc2)C1c1ccc(OC)c(OC)c1 (stereo unspecified) | 9.28 µM (active)
105 | O=C(Nc1cccc([N+](=O)[O-])c1)c1ccc2c(c1)OCO2 | inactive
106 | O=C(CSc1ccc(-c2ccc(F)cc2)nn1)Nc1ccc2c(c1)OCCO2 | inactive
